Experimental findings from PubChem BioAssay (NCI) are described below.

Among the test systems are HCT-15 colon; HT29 colon; SNB-75 CNS; SNB-19 CNS; U251 CNS; PC-3 prostate; SK-MEL-5 melanoma; UACC-62 melanoma; LOX IMVI melanoma; SK-MEL-28 melanoma.
Assay in all cases: NCI-60 one-dose screen, 48 h (100 = growth as untreated, 0 = no growth, -100 = all killed)
Common to all, as to settings: 10 µM unless noted

The panel holds about 83,000 compounds, 20% with a hit somewhere; the sample as a whole holds those more often.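 Interpretation: 100, growth as untreated; towards 0, rising growth inhibition; 0, no net growth; 0 to -100, cell death. Compounds scoring below 10 were considered active.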 Unmarked numbers belong to inactive results. The source made the active and inactive calls.

For the compound `[Cl][Hg][c]1cc(Br)cc(Br)c1`, the growth in the assay on HCT-15 colon was 38.2%; in the assay with HT29 colon, 46.4%; in the assay with SNB-75 CNS it was 21.6%; in the assay on SNB-19 CNS, 17%; with U251 CNS it was -55.9% (active); in the assay on PC-3 prostate, 50.3%. For the same compound, the growth in the assay on SK-MEL-5 melanoma was 22.1%; in the assay on UACC-62 melanoma it was 47%; in the assay with LOX IMVI melanoma, 9.91% (active); with SK-MEL-28 melanoma, 59.5%.

As for `Cc1ccccc1NC(=NCCCN1CC1)Nc1ccccc1C`, the growth in the assay on HCT-15 colon is 96%; in the assay with HT29 colon, 75.5%; with SNB-75 CNS, 100%; with SNB-19 CNS it was 96.8%; in the assay with U251 CNS it was 91.5%; in the assay on PC-3 prostate it was 74.4%. For the same compound, the growth in the assay with SK-MEL-5 melanoma is 98%; in the assay on UACC-62 melanoma, 105%; in the assay with LOX IMVI melanoma it was 75.3%; in the assay on SK-MEL-28 melanoma it was 111%.

With `CN(C)C(=O)Oc1ccccc1`, the growth in the assay with HCT-15 colon is 98.1%; in the assay with HT29 colon, 118%; in the assay on SNB-75 CNS it was 89.1%; in the assay on SNB-19 CNS, 115%; with U251 CNS it was 103%; in the assay with PC-3 prostate, 94.8%. The growth in the assay with SK-MEL-5 melanoma is 113%; with UACC-62 melanoma, 109%; with LOX IMVI melanoma, 92.4%; in the assay with SK-MEL-28 melanoma, 111%.

With `CCC(CC)CC1(C)CC2(C)CCOC2OO1` (stereo not given), the growth in the assay on HCT-15 colon was 104%; in the assay with HT29 colon, 100%; in the assay on SNB-75 CNS it was 98.8%; with SNB-19 CNS, 103%; with U251 CNS, 102%; with PC-3 prostate, 99.8%. The growth was 98.5% with SK-MEL-5 melanoma, 95.4% in the assay on UACC-62 melanoma, 102% in the assay on LOX IMVI melanoma and 109% in the assay with SK-MEL-28 melanoma.

Take `CNC(=O)Oc1ccc(C(C)(C)C)cc1OC(=O)NC`: the growth was 90.5% in the assay on HCT-15 colon; 88.8% in the assay on HT29 colon; 91% in the assay on SNB-75 CNS; 101% with SNB-19 CNS; 92.3% in the assay with U251 CNS; 94% with PC-3 prostate. Besides, the growth in the assay with SK-MEL-5 melanoma is 98.9%; in the assay with UACC-62 melanoma it was 99.6%; with LOX IMVI melanoma it was 92.4%; in the assay with SK-MEL-28 melanoma it was 107%.

As for `COC(=O)CCc1c[nH]c2ccc(N(CCCl)CCCl)cc12`, the growth was 64.9% in the assay on HCT-15 colon; 59.3% in the assay on HT29 colon; 49% in the assay with SNB-75 CNS; 54% in the assay on SNB-19 CNS; 40.1% in the assay on U251 CNS; 65.3% with PC-3 prostate. Moreover, the growth in the assay on SK-MEL-5 melanoma was 52%; in the assay with UACC-62 melanoma it was 49.3%; in the assay with LOX IMVI melanoma it was 29.7%; in the assay with SK-MEL-28 melanoma it was 91.1%.

As to `CC[C@H](C)[C@H](NC(=O)c1nccn1C)C(=O)N(C)[C@H](C[C@@H](OC(C)=O)c1nc(C(=O)N[C@@H](Cc2ccccc2)C[C@H](C)C(=O)OC)cs1)C(C)C`, the growth in the assay on HCT-15 colon is 10.5%; in the assay on HT29 colon, -6.75% (active); with SNB-75 CNS it was 15.8%; in the assay on SNB-19 CNS it was 37.3%; with U251 CNS, 9.94% (active); in the assay on PC-3 prostate it was 25.2%. Also, the growth is -0.799% (active) with SK-MEL-5 melanoma, 55.7% in the assay on UACC-62 melanoma, 17.6% in the assay with LOX IMVI melanoma and 51.2% in the assay on SK-MEL-28 melanoma.

In the case of `CC[C@H](C)[C@H](NC(=O)[C@H]1CCCCN1C)C(=O)N(C)[C@H](C[C@@H](OC(C)=O)c1cccc(C(=O)N[C@@H](Cc2ccccc2)C[C@H](C)C(=O)O)n1)C(C)C`, the growth is 9.38% (active) in the assay with HCT-15 colon; -13.2% (active) with HT29 colon; 8.07% (active) in the assay on SNB-75 CNS; 26.9% in the assay on SNB-19 CNS; 13.6% in the assay on U251 CNS; 25.4% in the assay with PC-3 prostate. The growth in the assay on SK-MEL-5 melanoma was -24.5% (active); in the assay with UACC-62 melanoma it was 40.4%; in the assay with LOX IMVI melanoma, 15.3%; in the assay with SK-MEL-28 melanoma, 69.3%.

Take `O[C@H](CN1CC1)[C@@H](O)CN1CC1`: the growth in the assay on HCT-15 colon is 79.9%; with HT29 colon, 72.5%; with SNB-75 CNS it was 70.6%; in the assay on SNB-19 CNS, 74.5%; with U251 CNS, 60.3%; in the assay with PC-3 prostate it was 75.8%. The growth with SK-MEL-5 melanoma is 75.3%; in the assay on UACC-62 melanoma it was 72.4%; with LOX IMVI melanoma, 44.6%; in the assay on SK-MEL-28 melanoma, 106%.

As for `COC(=O)[C@@H](C)C[C@H](Cc1cn(C)c2ccccc12)NC(=O)c1csc([C@@H](C[C@H](C(C)C)N(C)C(=O)[C@@H](NC(=O)[C@H]2CCCCN2C)C(C)C)OC(C)=O)n1`, the growth was 9.96% (active) in the assay on HCT-15 colon; 3.4% (active) with HT29 colon; 59% with SNB-75 CNS; 35.6% in the assay with SNB-19 CNS; 15.4% with U251 CNS; 24.3% in the assay with PC-3 prostate. Moreover, the growth is -38.4% (active) in the assay on SK-MEL-5 melanoma, 47.8% with UACC-62 melanoma, 19.1% in the assay with LOX IMVI melanoma and 60.6% in the assay on SK-MEL-28 melanoma.

As to `NC(CCl)CCl`, the growth in the assay on HCT-15 colon is 87.3%; in the assay with HT29 colon, 97.8%; in the assay with SNB-75 CNS, 90.3%; in the assay with SNB-19 CNS it was 105%; in the assay with U251 CNS it was 99.8%; with PC-3 prostate, 104%. Besides, the growth in the assay with SK-MEL-5 melanoma is 99.4%; with UACC-62 melanoma, 99.9%; in the assay on LOX IMVI melanoma, 106%; with SK-MEL-28 melanoma, 98.3%.

On to `CO[C@H](C(=O)O)[C@@H]1Cc2cc3cc(OC4CC(OC5CC(O)C(O)C(C)O5)C(O)C(C)O4)c(C)c(O)c3c(O)c2C(=O)[C@H]1OC1CC(OC2CC(OC3CC(C)(O)C(O)C(C)O3)C(O)C(C)O2)C(O)C(C)O1` (stereo not given in full), for which the growth is 38.7% with HCT-15 colon; 7.12% (active) in the assay on HT29 colon; -55.1% (active) in the assay with SNB-75 CNS; 10.8% in the assay on SNB-19 CNS; 10.1% with U251 CNS; 19.7% in the assay with PC-3 prostate. Besides, the growth in the assay on SK-MEL-5 melanoma was -17.2% (active); with UACC-62 melanoma, -68.1% (active); in the assay with LOX IMVI melanoma, -6.05% (active); with SK-MEL-28 melanoma, -5.84% (active).
